In PubChem BioAssay (NCI):
This is part of a sample that, as a whole, favours compounds with a hit. Of some 83,000 tested, about 20% had one in any assay.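 The endpoint reported here, percent growth, reads 100 for growth as untreated, 0 for no net growth and -100 for all cells dead.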 Unmarked numbers belong to inactive results. Active and inactive are the calls of the source. Rule for the calls: active = growth percent below 10; inactive = the rest.

Columns and labels:
Test in all cases: NCI-60 one-dose screen, 48 h (100 = growth as untreated, 0 = no growth, -100 = all killed)
Conditions in all cases: 10 µM unless noted
NCI-H23 lung = test system: NCI-H23 lung
NCI-H226 lung = test system: NCI-H226 lung
NCI-H322M lung = test system: NCI-H322M lung
HOP-62 NSCLC = test system: HOP-62 NSCLC
NCI-H460 lung = test system: NCI-H460 lung
NCI-H522 lung = test system: NCI-H522 lung
A549/ATCC NSCLC = test system: A549/ATCC NSCLC
786-0 renal = test system: 786-0 renal
DU-145 prostate = test system: DU-145 prostate
K-562 leukemia = test system: K-562 leukemia
MALME-3M melanoma = test system: MALME-3M melanoma
MDA-MB-231 breast = test system: MDA-MB-231 breast
RXF 393 renal = test system: RXF 393 renal
SF-268 CNS = test system: SF-268 CNS
SF-295 CNS = test system: SF-295 CNS
SF-539 CNS = test system: SF-539 CNS
UACC-257 melanoma = test system: UACC-257 melanoma
M14 melanoma = test system: M14 melanoma
COLO 205 colon = test system: COLO 205 colon

Structure (SMILES) | growth (NCI-H23 lung) | growth (NCI-H226 lung) | growth (NCI-H322M lung) | growth (HOP-62 NSCLC) | growth (NCI-H460 lung) | growth (NCI-H522 lung) | growth (A549/ATCC NSCLC) | growth (786-0 renal) | growth (DU-145 prostate) | growth (K-562 leukemia) | growth (MALME-3M melanoma) | growth (MDA-MB-231 breast) | growth (RXF 393 renal) | growth (SF-268 CNS) | growth (SF-295 CNS) | growth (SF-539 CNS) | growth (UACC-257 melanoma) | growth (M14 melanoma) | growth (COLO 205 colon)
COc1ccc2nc(-c3ccc(-c4noc(-c5ccc(Cl)cc5)n4)cc3)[nH]c2c1 | 63.7% | 93.4% | 67.5% | 97.4% | 79.1% | 88.6% | 72.8% | 98.5% | 48% | 45.1% | 37.1% | 75.6% | 103% | 63.4% | 87.5% | 77.2% | 74.5% | 42.9% | –
CCN1CCN(Cc2ccc(NC(=O)Nc3ccc(-n4ccc5c(NC(=O)c6ccccc6)nccc54)cc3)cc2C(F)(F)F)CC1 | -51.5% (active) | 71.1% | 80.8% | -78.4% (active) | -44.3% (active) | -87.2% (active) | -62.8% (active) | -84.6% (active) | -58.6% (active) | -39.2% (active) | -48% (active) | -39.3% (active) | -86.8% (active) | 41.7% | -18.9% (active) | -48.4% (active) | -69.6% (active) | – | –
COc1cc(C2CC(=O)Nc3c2cnn3C)cc(OC)c1OC (stereo unspecified) | 108% | 104% | 100% | 98.2% | 117% | 101% | 107% | 103% | 108% | – | 97.7% | 118% | 124% | 112% | 105% | 103% | 101% | 103% | 110%
C#CCO[C@H]1CC[C@H](OCC#C)[C@@H]2[C@H]1[C@H]1C[C@@H]3[C@@]4(C)CCC[C@@](C)(C(=O)OC)[C@@H]4CC[C@@]23C=C1C(C)C | 64.3% | 81.7% | 88.5% | 77.5% | 104% | -66.5% (active) | 57.1% | -23.5% (active) | 94.3% | 79.7% | -41.7% (active) | 65% | 94.9% | 81.1% | 92.7% | 70.9% | 56% | 93.8% | –
COc1ccc(-c2conc2-n2nc(-c3ccccc3)nc2-c2ccccc2)cc1 | 98.3% | 89.7% | 97.6% | 95.9% | 120% | 89.7% | 114% | 107% | 119% | – | 105% | 94% | 113% | 122% | 98.8% | 107% | 115% | 98.6% | 112%
CC(C)OC1OC(OC(C)C)C(OC(C)C)OC1OC(C)C (stereo unspecified) | 94.9% | 99.9% | 98.1% | 123% | 104% | 70.9% | 92.4% | 99.4% | 112% | 92.5% | 119% | 91.8% | 127% | 96.5% | 109% | 105% | 92.2% | 99.2% | –
O=S1(=O)NCCCN1CCNc1nccc(-c2c(-c3cccc(O)c3)nc3sccn23)n1 | 83.7% | 84.9% | 85.1% | 118% | 67.1% | 76% | 124% | 59.3% | 74.2% | – | 17.3% | 50.7% | 64.3% | 81.3% | 112% | 70.3% | 39.9% | 7.6% (active) | 32.6%
CCN1C(=O)N(CC)C2C1N=C(SC)N2/N=C/C=C/c1ccccc1OC (stereo unspecified) | 21.9% | 34.8% | 31.7% | 25.2% | 6.18% (active) | -32.8% (active) | 17.7% | 14.5% | 5.61% (active) | 6.68% (active) | 31.9% | 21.2% | 11% | 23.5% | 10.6% | -4.87% (active) | 55.3% | 4.55% (active) | –
O=C1OCC2=C1C(c1ccccc1)c1cc3c(cc1N2CCO)CCC3 (stereo unspecified) | -0.519% (active) | 27% | 34.2% | 20.9% | -37.3% (active) | -31.4% (active) | 34.6% | 8.65% (active) | 2.03% (active) | – | 50.2% | 16.4% | 11% | 39.2% | -21.8% (active) | -50.5% (active) | 61.7% | -15.1% (active) | -81.7% (active)
